# Experimental data published in PubChem BioAssay AID463173 (ICCB-Longwood Screening Facility, Harvard Medical School, 2010).
# In all, about 52,000 compounds went through this assay and about 4,300 (8.3%) were called active. Many of the other results were omitted from the sample, so actives are more common in it than they were. A number with no mark means an inactive call. No stated cut-off is given here; in the data, active means survival mostly below about 52% (no sharp cut-off); inactive means mostly above about 56%.
# Tested on: DeltatarO mutant
# Experiment: growth inhibition of S. aureus wild type versus tarO mutant, primary screen, teichoic acid synthesis inhibitors, RN4220, OD600 (AID 463173)
# Conditions: OD600, 18 h, active compounds read low, screened at 18.75 µg/mL (by protocol)
row,Structure (SMILES),survival
1,O=C(Cn1ncc2c3ccccc3n(Cc3ccc(F)cc3)c2c1=O)NC1CCCCCC1,80%
2,O=C(c1ccc2c(c1)N(Cc1cccc(Cl)c1)C(=O)c1ccccc1S2(=O)=O)N1CCc2ccccc21,0% (active)
3,CCOC(=O)c1ccc(NC(=O)c2ncn(-c3ccccc3)n2)cc1,99%
4,CCc1ccc(CN(C(=O)c2cc(=O)c3ccc(C)cc3o2)C2CCS(=O)(=O)C2)cc1 (stereo not given),107%
5,O=C(NCCc1ccccc1)C(=O)NCC(c1cccnc1)N1CCN(c2ccc(F)cc2)CC1 (stereo not given),103%
6,O=C(Nc1ccc(-c2nc3cc(NC(=O)c4ccccc4Cl)ccc3o2)cc1)c1ccccc1Cl,83%
7,COc1cc(C(=O)Nc2c(C(=O)Nc3ccccc3F)oc3ccccc23)cc(OC)c1OC,52%
8,Cc1ccc(Cn2c(=O)n(-c3ccccc3)c(=O)c3ccc(C(=O)NCc4ccco4)cc32)cc1,75%
9,CCOC(=O)c1c(-c2ccc(C)cc2)csc1NC(=O)c1cc(=O)c2cc(Cl)ccc2o1,116%
10,CCc1ccccc1NC(=O)C1=C(C)C(=O)OC12CCCCCC2,58%
11,Cc1nn(-c2ccccc2)c2sc(C(=O)Nc3cccc(O)c3)cc12,5% (active)
12,CC(NC(=O)c1ccc(NC(=O)c2nsc3ccccc23)cc1)c1ccccc1 (stereo not given),84%
13,CCCCN(CC)CCNC(=O)Cn1cc2c(n1)-c1c(oc(C(=O)N3CCCC3)c1C)CC2,85%
14,Clc1ncnc2sc3c(c12)CCCC3,86%
15,CCCSc1ncc(Cl)c(C(=O)N(Cc2ccccc2)c2ccc(OC)cc2)n1,45% (active)
16,Cc1cccc(C)c1NC(=O)CN(Cc1ccc(Br)cc1)S(=O)(=O)c1ccccc1,60%
17,CC(C)N(Cc1nc(-c2ccc(Cl)cc2)no1)C(=O)c1ccc(C(C)(C)C)cc1,-1% (active)
18,CC1CN(C(=O)N2CCC(C(=O)NCCC3=CCCCC3)CC2)c2cc(Cl)ccc2O1 (stereo not given),65%
19,COc1ccc(CNC(=O)c2ccc(NC(=O)N3CCSc4ncccc43)cc2)c(OC)c1,81%
20,COc1cccc(CNC(=O)c2ccc3c(c2)N(C)C(=O)C2CCCCN32)c1 (stereo not given),72%
21,COc1ccc(NC(=O)Cn2cnc3sc(C)c(S(=O)(=O)N4CCN(c5ccccc5OC)CC4)c3c2=O)cc1OC,67%
22,CC1=C(C(=O)Nc2ccc(C)cc2C)C(c2ccccc2C)n2ncnc2N1 (stereo not given),100%
23,Cc1cc(NC(=O)c2cc(-c3ccc(Cl)cc3)on2)nn1Cc1ccc(Cl)cc1,140%
24,CCC(=O)N1c2ccccc2C(C)(c2ccccc2)CC1(C)C (stereo not given),-8% (active)
25,O=C1c2[nH]nc(-c3ccccc3O)c2C(c2ccc(Cl)cc2)N1Cc1ccco1 (stereo not given),-1% (active)

row,Structure (SMILES),survival
1,CCOc1ccc(-n2c(CC)nc3c(cnn3-c3ccc(Cl)cc3)c2=O)cc1,46%
2,CCOc1cc(C#N)c(NC(=O)c2ccc(OC)c(S(=O)(=O)N3CCCC3)c2)cc1OCC,52%
3,CNc1oc(/C=C/c2cc(OC)c(OC)c(OC)c2)nc1C#N,69%
4,CCC1(C)CC(=O)c2c(ccc3oc(C(=O)Nc4ccc(C(C)=O)cc4)c(C)c23)O1 (stereo not given),78%
5,CCN1C(=O)CC(n2c(C)nc3ccccc32)C1=O (stereo not given),96%
6,COc1ccc(CC(=O)NCCc2csc(-c3ccc(C(F)(F)F)cc3)n2)cc1,-5% (active)
7,CC1(C(=O)NC2CCCCC2)Cc2ccccc2C(=O)N1Cc1ccc(Cl)cc1 (stereo not given),92%
8,CCc1ccccc1NC(=O)c1cc2nc(-c3ccc(Br)cc3)cc(C(F)(F)F)n2n1,84%
9,O=C1CC2CCC(CN1)N2S(=O)(=O)c1ccc(C(=O)O)cc1 (stereo not given),93%
10,CCc1ccc(-c2nc(CS(=O)CC(=O)NCCc3ccc(Cl)cc3)c(C)o2)cc1 (stereo not given),91%
11,Cc1nc2ncnn2c(C)c1CCC(=O)N1CCN(c2ccc(F)cc2)CC1,89%
12,Cc1ccccc1C(=O)Nc1sc2c(c1C(=O)NCc1ccco1)CCC(C(C)(C)C)C2 (stereo not given),109%
13,COc1ccc(-n2nnc(-c3nsc(NC(=O)c4ccc(C)c(C)c4)n3)c2C)cc1Cl,126%
14,CN(c1ccc(F)cc1)S(=O)(=O)N1CCCC(C(=O)NCc2ccccc2Cl)C1 (stereo not given),81%
15,CCc1cccc(C)c1NC(=O)Cn1nc(C)c2nn(-c3ccc(Cl)cc3)c(C)c2c1=O,124%
16,COc1ccc2c(C)c(CCC(=O)NCc3ccccc3Cl)c(=O)oc2c1C,63%
17,CSc1ccc(-c2nc3cc(C)ccn3c2Nc2ccc(C)cc2)cc1,95%
18,CCOc1ccc(NC(=O)c2ccc3c(=O)n4nc(Nc5ccccc5C)sc4nc3c2)cc1,113%
19,CCC(Oc1ccc(F)cc1)C(=O)Nc1nc(-c2ccc(F)cc2)ns1 (stereo not given),-2% (active)
20,COc1ccccc1N1CCN(c2ncnc3c2cnn3-c2cccc(Cl)c2)CC1,-2% (active)
21,Cc1ccc(NC(=O)Cn2c(=O)nc(-c3ccccc3F)c3cc(Cl)ccc32)c(Br)c1,79%
22,CC1=C(c2ccc(C(C)C)cc2)S(=O)(=O)NC1=NCc1ccccc1C,77%
23,CCN(CC)C(=O)CSc1nc(-c2ccccc2)cc(-c2ccc(OC)cc2)c1C#N,45% (active)
24,Fc1cccc(CSc2ccc(-c3cccs3)nn2)c1,94%
25,CN(Cc1ccccc1)C(=O)CSc1nc2ccccc2n1Cc1ccccc1F,86%
